Source: PubChem (National Center for Advancing Translational Sciences (NCATS))
Hits are enriched below; roughly 11% of the tested compounds scored in any of these assays.
FLuc inh: Photinus pyralis luciferase inhibition; AID 1347043; hit rate 2.5% among 76,000; Potency, µM (top dose mostly 115 µM), usual class: inhibitors; purified P. pyralis luciferase, luminescence, biochemical; P08659; note: % is set by controls: 0 for no effect and ±100 for the full control effect; nearly all actives have a fitted effect of over 65% in size
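FLuc 10nM, D-luciferin 10uM, ATP 10uM, Mg acetate 10mM, Tris acetate pH 7.5, Tween/BSA; cpd qHTS; enzyme added last; CCD luminescence.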
3T3 cytotox: kills NIH 3T3 cells; AID 1345082; hit rate 4.3% among 94,000; NIH 3T3 viability, CellTiter-Glo ATP luminescence, 48-72 h; Potency, µM (titrated, usually from 96.7 µM), for the others: top-dose activity change, negative = cytotoxicity, most hits filed as inhibitors; note: % is set by controls: 0 for no effect and ±100 for the full control effect; nearly all actives have a fitted effect of over 55% in size
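First NIH 3T3 cells are plated at 400 cells/well; next compound is pinned in; then plates incubate 48 or 72 hr at 37 °C; finally CellTiter-Glo is added and luminescence read after 10 min.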
hNpr1 antagonist: antagonists of human natriuretic peptide receptor Npr1 | P16066 | HEK293 hNpr1 GloSensor cGMP, ANP-stimulated luminescence | Potency, µM (titrated, usually from 46.3 µM), without a hit: at the highest dose activity change, negative = inhibition, actives largely listed as inhibitors | hit rate 1.6% among 76,000 | AID 1347048; calls by dose curve; note: % is set by controls: 0 for no effect and ±100 for the full control effect; nearly all actives have a fitted effect of over 60% in size
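HEK293 cells stably expressing human Npr1 and cGMP GloSensor pGS-40F, loaded 2 h with 2% GloSensor reagent, given compound 30 min at room temperature. Luminescence read before and 20 min after 0.1 nM hNppA.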
HEK cytotox: kills HEK 293 cells. HEK 293 viability, ATP luminescence (CellTiter-Glo), 48-72 h. Potency, µM (doses to about 115 µM), without a hit: at the highest dose activity change, negative = cytotoxicity, usual class: inhibitors. hit rate 6.6% among 94,000. AID 1345083; note: % is set by controls: 0 for no effect and ±100 for the full control effect; nearly all actives have a fitted effect of over 60% in size
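CellTiter-Glo luminescence (cellular ATP) was read after 48 or 72 hr of compound exposure at 37 degree Celsius. Cells were HEK 293 plated at 250 cells/well.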
Npr1 antag conf: hNpr1 antagonism, confirmation assay | shares compounds with hNpr1 antagonist | HEK293 hNpr1 cGMP GloSensor luminescence, ANP-stimulated | Potency, µM (highest dose often 57.6 µM), without a hit: top-dose activity change, negative = inhibition, hits mostly inhibitors | hit rate 76% among 1,400 | AID 1347044; calls by dose curve; note: nearly all actives have a fitted effect of over 70% in size
Npr2 selectivity: hNpr2 antagonism, selectivity versus Npr1; shares compounds with hNpr1 antagonist; HEK293 hNpr2 GloSensor cGMP luminescence, CNP-stimulated; Potency, µM (series often up to 57.6 µM), without a hit: top-dose activity change, negative = inhibition, most hits filed as inhibitors; hit rate 67% among 1,400; AID 1347046; calls by dose curve; note: nearly all actives have a fitted effect of over 70% in size
FLuc inh counter: inhibits firefly luciferase, false Npr1 antagonist flag. shares compounds with hNpr1 antagonist. purified FLuc enzyme, luminescence, Km substrate. Potency, µM (doses to about 57.6 µM), for the others: at the top dose activity change, negative = inhibition, actives largely listed as inhibitors. hit rate 0.7% among 1,400. AID 1347047; note: 0% is about no effect
GloSensor cGMP: counter-screen for Npr1 antagonists: GloSensor control cell line | shares compounds with hNpr1 antagonist | HEK293 GloSensor cGMP, SNP-stimulated, luminescence | Potency, µM (titrated, usually from 57.6 µM), for inactives: top-dose activity change, negative = inhibition, hits mostly inhibitors | hit rate 69% among 1,400 | AID 1347051; calls by dose curve; note: % is set by controls: 0 for no effect and ±100 for the full control effect; nearly all actives have a fitted effect of over 70% in size
The depositor's hits bear a star; i = inactive; ? = inconclusive; . = no result shown; [ ] = another dose, or the depositor's remark. Unless noted, calls come from the whole dose curve; as a rule, active = well fitted curve in the direction sought with a large enough effect; inconclusive = small, poorly fitted or top-dose-only effect, or another doubt; inactive = no such curve, though single readings can be large; an effect the other way counts as inactive or inconclusive. Potency is the fitted concentration of half-maximal effect.

SMILES	FLuc inh	3T3 cytotox	hNpr1 antagonist	HEK cytotox	Npr1 antag conf	Npr2 selectivity	FLuc inh counter	GloSensor cGMP
CC1=C(C(=O)OC(C)C)C(c2ccc(C)cc2C)N2C(CC(=O)N3CCCC3)=CSC2=N1 (stereo not drawn)	i	?	?	?	?	?	-8%	?
COc1ccnc(N2CCC(CO)(Cc3ccccc3C(F)(F)F)CC2)n1	i	?	-7%	?	.	.	.	.
COc1ccc(C2(C(=O)NC3CCCc4c3[nH]c3ccccc43)CCOCC2)cc1 (stereo not drawn)	i	40µM*	?	?	22µM*	15µM*	-1%	-5%
Clc1cccc(-c2cnc([C@@H]3COCCN3Cc3cnc4ccccc4c3)[nH]2)c1	i	79µM*	28µM*	63µM*	?	?	-1%[86.2 µM]	?
COCCn1c(C)cnc1CCNS(=O)(=O)c1cccnc1	i	-6%	-1%	-8%	.	.	.	.
CC(C)N1CCN(C(=O)c2cc3n(n2)CC(c2ccc(Br)cc2)OC3)CC1 (stereo not drawn)	i	?	?	?	?	?	0%	?
CCc1cc(N2CCCC(C(=O)c3sccc3C)C2)ncn1 (stereo not drawn)	i	-39%	7.1µM*	32µM*	7.7µM*	12µM*	3%	7.7µM*
O=C(CCCc1ccccc1)N1CCC2(CC1)CC(Cc1nc(-c3cccnc3)no1)CCO2 (stereo not drawn)	i	?	16µM*	35µM*	22µM*	19µM*	2%	19µM*
OC1(c2csc(CN3CCc4ccccc4C3)n2)CCN(CC2CCCCC2)CC1	i	?	6%[70.6 µM]	?	.	.	.	.
Cc1ccc(C(=O)N[C@H]2C[C@@H](c3nc(-c4ccc(C)cc4)no3)N(C)C2)cc1	i	-13%[174 µM]	2%[70.6 µM]	-1%[172 µM]	.	.	.	.
CSCc1nc(CNc2nc(C3CCCC3)nc3c2cnn3C)cs1	i	?	8.9µM*	25µM*	15µM*	19µM*	0%	12µM*
COc1ccc(-c2nc(C3CC3)nc3c2CCN(Cc2ccccc2)CC3)cc1	.	-29%	.	?	.	.	.	.
CC(C)N1C(=O)C2(CCCC2)C1C(=O)N1CCC(N2CCCCC2)CC1 (stereo not drawn)	i	1%	-4%	-2%	.	.	.	.
OC1CC(c2cc(N3CCC(Cc4noc(C5CC5)n4)CC3)ncn2)C1 (stereo not drawn)	i	?	0.79µM*	-52%	0.86µM*	1.2µM*	1%	0.77µM*
COc1cc(NC(=O)Cn2c(N(C)Cc3ccccc3)nc(C)cc2=O)cc(OC)c1	i	?	7.9µM*	16µM*	11µM*	12µM*	0%	6.9µM*
CNC(=O)C1CCCN(c2ccnc3ccnn23)C1 (stereo not drawn)	.	-3%[138 µM]	.	-8%[172 µM]	.	.	.	.
CS(=O)(=O)N1C[C@@H]2CN(C(=O)CCn3cccn3)C[C@]2(C(=O)O)C1	i	-24%	-3%	0%	.	.	.	.
COc1cccc(-c2noc(CC3CCN(C(=O)c4ccc(OC)cc4C)CC3)n2)c1	i	?	3.5µM*	?	3.4µM*	4.8µM*	2%	2.7µM*
CCc1cc(=O)n(CC(=O)Nc2ccc(OC)cc2)c(-c2ccccc2)n1	i	?	-3%	?	.	.	.	.
COc1ccc(-c2nnc(C[C@@H]3C[C@@H](C(C)C)[C@H](CNC(=O)c4ccc(F)cc4)C=C3C)o2)cc1	i	?	?	?	?	-25%	-1%	?
Cc1ccccc1-c1onc(C)c1C(=O)NCc1ccc(Cl)cc1	i	?	-15%	?	.	.	.	.
CC(C)CNC(=O)N1CC(Oc2ccc(-c3noc(C4CCOCC4)n3)cc2)C1	i	?	14µM*	?	4.8µM*	5.4µM*	-17%	4.3µM*
O=C1CCN(Cc2ccc(C(F)(F)F)cc2)CCCC(c2nc(-c3cnccn3)no2)CCN1 (stereo not drawn)	i	?	-19%	?	.	.	.	.
Cc1ccc(CNC(=O)c2ccc3c(c2)CN(Cc2ccc(N(C)C)cc2)CCO3)cc1	i	?	11µM*	?	24µM*	27µM*	2%	27µM*
O=C(Cn1nc2n(c1=O)CCCCC2)Nc1cccc(F)c1	i	i	-1%	-1%	.	.	.	.
SMILES	FLuc inh	3T3 cytotox	hNpr1 antagonist	HEK cytotox	Npr1 antag conf	Npr2 selectivity	FLuc inh counter	GloSensor cGMP
CN1c2cc(C(=O)Nc3ccc(F)c(F)c3)ccc2C(=O)N2CCCCC21 (stereo not drawn)	?	-29%	3%	-16%	.	.	.	.
COc1ccc2[nH]c3c(c2c1)CCNC31CCN(C(=O)c2cccn2C)CC1	i	?	-2%	?	.	.	.	.
COc1cccc(-c2noc(CC3CCN(C(=O)CCCc4ccccc4)CC3)n2)c1	i	?	?	?	?	?	0%	31µM*
c1ccc(CNC[C@H]2Cn3c(-c4ccc5c(c4)OCCO5)cnc3CO2)cc1	i	-22%[138 µM]	-23%[70.6 µM]	?	.	.	.	.
CC(C)(Oc1nn(Cc2cccc(Cl)c2)c2ccccc12)C(=O)NCC1CCOCC1	i	?	?	?	.	.	.	.
O=C(c1n[nH]c2ccccc12)N1CCCC1c1nc(CCOCC2CCCC2)no1 (stereo not drawn)	i	?	1%	?	.	.	.	.
O=C(C1CCCC1)N1CCC(CCOc2ccc(F)cc2)C1 (stereo not drawn)	i	?	?	?	?	?	3%	22µM*
CC(C)c1ccc(S(=O)(=O)N2[C@@H]3CC[C@H]2CC(NC(=O)c2ccncc2)C3)cc1 (stereo partly drawn)	i	-21%	-1%	?	.	.	.	.
CC1Oc2ccc(NS(=O)(=O)c3cccc(Cl)c3)cc2CN(Cc2ccccc2F)C1=O (stereo not drawn)	i	?	?	50µM*	?	-27%	3%	-7%
Cc1ccc(NC(=O)C2CCN(c3cc(C(F)(F)F)ncn3)CC2)cc1	i	?	8.9µM*	?	14µM*	15µM*	0%	12µM*
COc1ccc(S(=O)(=O)N2CC(N(C3CCOCC3)S(C)(=O)=O)C2)cc1	i	-6%	-2%	i	.	.	.	.
O=C(Nc1ccccc1F)N1CCCC(Cn2c(C3CC3)nc3cccnc32)C1 (stereo not drawn)	i	-14%	4%	-17%	.	.	.	.
